In PubChem BioAssay (EPA / NIEHS):
Records with an inconclusive call do not appear. Calls of active or inactive are those of the source. How the source made its calls, unless noted: active means hit-call score of the fitted dose curve at least 0.9, where 1 is the maximum; inconclusive means response in the unintended direction; inactive means score below 0.9.

Columns and labels:
[1] = TOX21_p53_BLA_p2_viability: Viability Assessment in the Tox21 HCT-116 p53 Agonism Beta-lactamase Assay, Phase 2 (AID 2283591);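 further: compound exposure lasted 16 h at 37 °C; actives lower the ATP signal meaning cytotoxicity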
Summary of the method: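 HCT-116 p53-bla cells (4000/well) rested 5 h at 37C, then received compounds in DMSO (217-fold dilution) for 16 h at 37C, 5% CO2. After the CCF4 read, CellTiter-Glo was added; ATP luminescence was read after 30 min at room temperature.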

[2] = molecular target: Cellular tumor antigen p53 (Homo sapiens) (UniProt P04637); test: TOX21_p53_BLA_p2_ratio: Tox21 HCT-116 p53 Agonism Beta-lactamase Assay, Ratio, Phase 2 (AID 2283592)
Summary of the method: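 Plated HCT116 p53-bla cells (4000/well) received compound after 5 h, then 16 h at 37C/5% CO2. CCF4-AM added, 2 h RT. Ratio of 460 to 530 nm emission taken as the p53 reporter signal.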

[3] = TOX21_p53_BLA_p3_viability: Viability Assessment in the Tox21 HCT-116 p53 Agonism Beta-lactamase Assay, Phase 3 (AID 2283593);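 further: cells exposed to compound for 16 h before reading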
Summary of the method: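 HCT-116 cells (4000/well) rested 5 h at 37C, then got DMSO compounds by pin tool (217-fold dilution) for 16 h at 37C, 5% CO2. After the bla read, CellTiter-Glo was added and luminescence read at 30 min, room temperature.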

[4] = TOX21_p53_BLA_p4_viability: Viability Assessment in the Tox21 HCT-116 p53 Agonism Beta-lactamase Assay, Phase 4 (AID 2283597);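 further: hits lower the luminescence signal meaning cytotoxicity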
Summary of the method: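 Readout: ATP luminescence (CellTiter-Glo), measured 30 min after reagent addition at RT. The reagent followed a 2 h CCF4-AM incubation, and the cells had been exposed to compound for 16 h at 37C.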

[5] = molecular target: Cellular tumor antigen p53 (Homo sapiens) (UniProt P04637); test: TOX21_p53_BLA_p5_ratio: Tox21 HCT-116 p53 Agonism Beta-lactamase Assay, Ratio, Phase 5 (AID 2283599)
Summary of the method: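 HCT-116 cells carrying a p53-inducible beta-lactamase reporter were seeded at 4000 cells/well and dosed after 5 h with compound in DMSO (217-fold dilution). After 16 h at 37C, CCF4-AM substrate was added for 2 h, and the 460/530 nm emission ratio was scored as gain-of-signal versus DMSO.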

[6] = molecular target: Cellular tumor antigen p53 (Homo sapiens) (UniProt P04637); test: TOX21_p53_BLA_p4_ratio: Tox21 HCT-116 p53 Agonism Beta-lactamase Assay, Ratio, Phase 4 (AID 2283601)
Summary of the method: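 HCT116 cells carrying an inducible beta-lactamase reporter were plated at 4000 cells/well, rested 5 h, then exposed to compounds in DMSO (217-fold dilution) for 16 h at 37C. CCF4-AM substrate was loaded 2 h at room temperature; 460/530 nm emission ratio scored gain-of-signal versus DMSO.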

[7] = TOX21_p53_BLA_p5_viability: Viability Assessment in the Tox21 HCT-116 p53 Agonism Beta-lactamase Assay, Phase 5 (AID 2283600)
Summary of the method: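 Workflow: seed 4000 cells per well, wait 5 h, add compounds (DMSO, 217-fold dilution), incubate 16 h, load CCF4-AM 2 h, add CellTiter-Glo, read luminescence after 30 min.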

[8] = CCTE_Harrill_HTTr_Viability_MCF7: CCTE's 6-hour Cell Viability Assessment for the High-Throughput Transcriptomics (HTTr) Platform, in MCF-7 cells cultured in DMEM + 10% fetal bovine serum, Harrill Lab (AID 2284010; active means hit-call score of the fitted dose curve at least 0.9, where 1 is the maximum; inactive means score below 0.9)
Summary of the method: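 PI exclusion, high-content imaging; 8-pt dilution series, 6 h exposure; bidirectional fit vs DMSO (neg. ctrl/baseline); gain of signal = loss of membrane integrity.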

[9] = CCTE_Harrill_HTTr_Apoptosis_MCF7: CCTE's 6-hour Apoptosis Assessment for the High-Throughput Transcriptomics (HTTr) Platform, in MCF-7 cells cultured in DMEM + 10% fetal bovine serum, Harrill Lab (AID 2284011; active means hit-call score of the fitted dose curve at least 0.9, where 1 is the maximum; inactive means score below 0.9)
Summary of the method: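 MCF-7 (DMEM + 10% FBS), 384-well; 8-pt dilution series, 6 h chemical exposure; caspase-3/7 activation via CellEvent Caspase 3/7 Green, HCI; bidirectional fit vs DMSO.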

[10] = CCTE_Harrill_HTTr_CellCount_MCF7: CCTE's Cell Proliferation Assessment for the High-Throughput Transcriptomics (HTTr) Platform, Harrill Lab (AID 2284012);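 further: count of Hoechst-stained nuclei per well by high-content imaging in MCF-7 cells; cells exposed to compound for six hours; intended direction is loss of nuclei count meaning fewer cells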
Summary of the method: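 Readout: Hoechst nuclear count by high-content imaging. MCF-7, 8-point dilution series, 6 h exposure. Bidirectional fit vs DMSO baseline.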

[11] = molecular target: Cellular tumor antigen p53 (Homo sapiens) (UniProt P04637); test: TOX21_p53_BLA_p3_ratio: Tox21 HCT-116 p53 Agonism Beta-lactamase Assay, Ratio, Phase 3 (AID 2283596)
Summary of the method: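 Cells were seeded at 4000/well, rested 5 h at 37C, then dosed with DMSO compound solutions (217-fold dilution) for 16 h. CCF4-AM substrate was loaded for 2 h at room temperature, and the 460/530 nm emission ratio was fitted for gain of signal versus DMSO.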

[12] = ACEA_ER_AUC_viability: ACEA Biosciences xCELLigence Real-Time Cell Analysis on Estrogen Receptor Agonism for Viability (AID 2283782);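 further: hit means loss of impedance signal meaning reduced cell growth or viability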
Summary of the method: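 Continuous-exposure impedance cell analysis uses T-47D cells in charcoal-stripped serum, eight 1:4 dilutions topping at 100 uM final, biological duplicate. Area under the growth curve at 80 h is fitted against DMSO baseline.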

Chain of Cellular tumor antigen p53 (Homo sapiens) (P04637 whole entry, looked up): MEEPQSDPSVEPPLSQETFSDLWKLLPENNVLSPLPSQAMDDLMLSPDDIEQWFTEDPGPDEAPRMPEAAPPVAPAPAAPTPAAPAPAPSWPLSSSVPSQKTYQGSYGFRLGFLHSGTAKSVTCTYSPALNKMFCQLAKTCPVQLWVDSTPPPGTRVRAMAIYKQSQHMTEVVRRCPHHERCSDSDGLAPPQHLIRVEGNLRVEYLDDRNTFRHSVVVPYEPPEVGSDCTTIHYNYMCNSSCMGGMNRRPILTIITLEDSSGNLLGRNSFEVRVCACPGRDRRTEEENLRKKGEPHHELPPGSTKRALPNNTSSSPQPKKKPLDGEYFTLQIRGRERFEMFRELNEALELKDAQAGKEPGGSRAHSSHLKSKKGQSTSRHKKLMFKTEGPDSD

CC(C)c1cc2c(cc1S(=O)(=O)O)[C@@]1(C)CCC[C@@](C)(C(=O)O)[C@@H]1CC2
outcome [1]: inactive | outcome [2]: inactive | outcome [3]: inactive | outcome [4]: inactive | outcome [5]: inactive | outcome [6]: inactive

CN(C(=O)CO)c1c(I)c(C(=O)NCC(O)CO)c(I)c(C(=O)NCC(O)CO)c1I (stereo unspecified)
outcome [1]: inactive | outcome [2]: inactive | outcome [3]: inactive | outcome [4]: inactive | outcome [7]: inactive | outcome [6]: inactive

O=[N+]([O-])c1ccc(CCO)cc1
outcome [1]: inactive | outcome [2]: inactive | outcome [3]: inactive | outcome [4]: inactive | outcome [5]: inactive | outcome [6]: inactive

O=C(CCCN1CCC(C(=O)c2ccc(F)cc2)CC1)c1ccc(F)cc1
outcome [1]: inactive | outcome [2]: inactive | outcome [3]: inactive | outcome [4]: inactive | outcome [7]: inactive | outcome [6]: inactive

CC(C)=CCC/C(C)=C/CC/C(C)=C/CC/C=C(\C)CC/C=C(\C)CCC=C(C)C
outcome [1]: inactive | outcome [2]: inactive | outcome [3]: inactive | outcome [4]: inactive | outcome [7]: inactive | outcome [6]: inactive

CCN1CCN(c2cc(-c3ccc(F)cc3)c3c(n2)CCCCCC3)CC1
outcome [1]: inactive | outcome [2]: inactive | outcome [3]: inactive | outcome [4]: inactive | outcome [7]: inactive | outcome [6]: inactive

O=C(OCCO)c1ccccc1O
outcome [1]: inactive | outcome [2]: inactive | outcome [3]: inactive | outcome [4]: inactive | outcome [6]: inactive

CNCC(O)c1ccc(OC(=O)C(C)(C)C)c(OC(=O)C(C)(C)C)c1 (stereo unspecified)
outcome [1]: inactive | outcome [2]: inactive | outcome [3]: inactive | outcome [4]: inactive | outcome [7]: inactive | outcome [6]: inactive

CC[C@H]1OC(=O)[C@H](C)[C@@H](O[C@H]2C[C@@](C)(OC)[C@@H](O)[C@H](C)O2)[C@H](C)[C@@H](O[C@@H]2O[C@H](C)C[C@H](N(C)C)[C@H]2O)[C@](C)(O)C[C@@H](C)CN(C)[C@H](C)[C@@H](O)[C@]1(C)O
outcome [1]: inactive | outcome [2]: inactive | outcome [3]: inactive | outcome [4]: inactive | outcome [7]: inactive | outcome [6]: inactive

O=C(c1ccccc1)c1ccc2n1CCC2C(=O)O (stereo unspecified)
outcome [1]: inactive | outcome [2]: inactive | outcome [3]: inactive | outcome [4]: inactive | outcome [5]: inactive | AC50 [6]: 43.6 µM (active)

CCOc1ccc(NC(C)=O)cc1N
outcome [1]: inactive | outcome [2]: inactive | outcome [3]: inactive | outcome [4]: inactive | outcome [5]: inactive | outcome [6]: inactive

Cc1nccn1CC1CCc2c(c3ccccc3n2C)C1=O (stereo unspecified)
outcome [1]: inactive | outcome [2]: inactive | outcome [3]: inactive | outcome [4]: inactive | outcome [7]: inactive | outcome [6]: inactive

CCN(CC)Cc1cc(Nc2ccnc3cc(Cl)ccc23)ccc1O
outcome [1]: inactive | outcome [2]: inactive | outcome [3]: inactive | outcome [4]: inactive | outcome [7]: inactive | outcome [6]: inactive

O=C(Nc1ccccc1)Nc1ccccc1
outcome [1]: inactive | outcome [2]: inactive | outcome [3]: inactive | outcome [4]: inactive | outcome [7]: inactive

CNCCC=C1c2ccccc2CCc2ccccc21
outcome [1]: inactive | outcome [2]: inactive | outcome [3]: inactive | AC50 [4]: 35.8 µM (active) | outcome [7]: inactive | outcome [6]: inactive

O=Cc1ccc([N+](=O)[O-])cc1
outcome [1]: inactive | outcome [2]: inactive | outcome [3]: inactive | outcome [4]: inactive | outcome [5]: inactive | outcome [6]: inactive

Oc1ccc2c(c1)OCO2
outcome [1]: inactive | outcome [2]: inactive | outcome [3]: inactive | outcome [4]: inactive | outcome [7]: inactive | outcome [6]: inactive

C=C(C)C(=O)OCCNC(C)(C)C
outcome [1]: inactive | outcome [2]: inactive | outcome [3]: inactive | outcome [4]: inactive | outcome [7]: inactive

CC1Cc2ccccc2N1NC(=O)c1ccc(Cl)c(S(N)(=O)=O)c1 (stereo unspecified)
outcome [1]: inactive | outcome [2]: inactive | outcome [3]: inactive | outcome [4]: inactive | outcome [5]: inactive | outcome [7]: inactive | outcome [6]: inactive | outcome [8]: inactive | outcome [9]: inactive | outcome [10]: inactive

CCN1CCC[C@H]1CNC(=O)c1cc(S(N)(=O)=O)ccc1OC
outcome [1]: inactive | outcome [2]: inactive | outcome [3]: inactive | outcome [4]: inactive | outcome [7]: inactive | outcome [6]: inactive

C=CCONC(CCC)=C1C(=O)CC(C)(C)C(C(=O)OC)=C1O
outcome [1]: inactive | outcome [2]: inactive | outcome [3]: inactive | outcome [4]: inactive | outcome [5]: inactive | outcome [6]: inactive

OC[C@H](Cc1cccc(O)c1)[C@H](CO)Cc1cccc(O)c1
outcome [1]: inactive | outcome [2]: inactive | outcome [3]: inactive | outcome [4]: inactive | outcome [7]: inactive

CCCc1cc(C(N)=S)ccn1
outcome [1]: inactive | outcome [2]: inactive | outcome [3]: inactive | outcome [4]: inactive | outcome [7]: inactive

CCCCCCCCCOC(=O)c1ccccc1C(=O)OCCCCCCCCC
outcome [1]: inactive | outcome [2]: inactive | outcome [3]: inactive | outcome [4]: inactive | outcome [5]: inactive | outcome [6]: inactive

CC(C(O)c1ccccc1)N(C)CCOC(c1ccccc1)c1ccccc1 (stereo unspecified)
outcome [1]: inactive | outcome [2]: inactive | outcome [3]: inactive | AC50 [4]: 42.2 µM (active) | outcome [7]: inactive

CN1CCC(OC(=O)C(Oc2ccc(Cl)cc2)Oc2ccc(Cl)cc2)CC1
outcome [1]: inactive | outcome [2]: inactive | outcome [3]: inactive | outcome [4]: inactive | outcome [5]: inactive | outcome [6]: inactive

C=C(C)C(=O)OCCCCCCCCCCCCC
outcome [1]: inactive | outcome [2]: inactive | outcome [3]: inactive | outcome [4]: inactive | outcome [7]: inactive | outcome [6]: inactive

CC(C)(Oc1ccc(C2CCCc3ccccc32)cc1)C(=O)O (stereo unspecified)
outcome [1]: inactive | outcome [2]: inactive | outcome [3]: inactive | outcome [4]: inactive | outcome [7]: inactive

CC(C)CCCCCCN
outcome [1]: inactive | outcome [2]: inactive | outcome [3]: inactive | outcome [4]: inactive | outcome [7]: inactive

O=c1cc[nH]c(=O)[nH]1
outcome [1]: inactive | outcome [2]: inactive | outcome [3]: inactive | outcome [4]: inactive | outcome [7]: inactive | outcome [6]: inactive

C=C[C@]1(C)C[C@@H](OC(=O)CSCCN(CC)CC)[C@]2(C)[C@H](C)CC[C@]3(CCC(=O)[C@H]32)[C@@H](C)[C@@H]1O
outcome [1]: inactive | outcome [2]: inactive | outcome [3]: inactive | outcome [4]: inactive | outcome [7]: inactive

CCCCCCCCCCCCCCCBr
outcome [1]: inactive | outcome [2]: inactive | outcome [3]: inactive | outcome [4]: inactive | outcome [7]: inactive

CCN(CC)CCNC(=O)c1ccc(NS(C)(=O)=O)cc1
outcome [1]: inactive | outcome [2]: inactive | outcome [3]: inactive | outcome [4]: inactive | outcome [7]: inactive

COC(=O)C1CC(=O)C(C(=O)OC)CC1=O (stereo unspecified)
outcome [4]: inactive

O=C(OOC(=O)c1ccccc1)c1ccccc1
outcome [10]: inactive

C=C(C)C1CCC(C)(O)CC1 (stereo unspecified)
outcome [10]: inactive

CC(=O)OCC(=O)[C@@]1(O)[C@H](OC(C)=O)C[C@H]2[C@@H]3CCC4=CC(=O)C=C[C@]4(C)[C@@]3(F)[C@@H](O)C[C@@]21C
outcome [1]: inactive | outcome [2]: inactive | outcome [11]: inactive | outcome [4]: inactive

COc1cc(-c2ccc(=O)[nH]n2)ccc1OC(F)F
outcome [1]: inactive | outcome [2]: inactive | outcome [3]: inactive | outcome [7]: inactive | outcome [6]: inactive

O=C(O)[C@H](O)[C@@H](O)[C@H](O[C@@H]1O[C@H](CO)[C@H](O)[C@H](O)[C@H]1O)[C@H](O)CO
outcome [1]: inactive | outcome [2]: inactive | outcome [3]: inactive | outcome [7]: inactive

CC(=O)OCC(=O)[C@@]12OC3(CCCC3)O[C@@H]1C[C@H]1[C@@H]3CCC4=CC(=O)C=C[C@]4(C)[C@@]3(F)[C@@H](O)C[C@@]12C
outcome [1]: inactive | outcome [2]: inactive | outcome [3]: inactive | outcome [6]: inactive

COc1ccc2cc([C@H](C)C(=O)O)ccc2c1
outcome [1]: inactive | outcome [2]: inactive | outcome [3]: inactive | outcome [5]: inactive | outcome [12]: inactive | outcome [8]: inactive | outcome [9]: inactive

CC(CNC(=O)c1cccnc1)NC(=O)c1cccnc1 (stereo unspecified)
outcome [1]: inactive | outcome [2]: inactive | outcome [11]: inactive
